In the antibiotic and cytotoxicity screens of Wong et al. (2023):
Hit rate of the full screen: of about 39,000 compounds, about 3,300 (8.5%) were called active. The sample holds actives, similar compounds and a random draw of the others, so the mix is not that of the screen.

test system: HepG2; assay: cytotoxicity call (relative viability < 0.9); details: 10 µM

Compound	cytotoxicity call
C[C@@H]1CN([C@H](C)CO)C(=O)c2cccc(NC(=O)c3cnccn3)c2O[C@@H]1CN(C)S(=O)(=O)c1ccccc1	inactive
COc1ccccc1C#Cc1ccc2c(c1)O[C@H](CN(C)Cc1cccnc1)[C@H](C)CN([C@H](C)CO)S2(=O)=O	inactive
Cc1noc(C)c1NC(=O)N(C)C[C@@H]1Oc2c(NC(=O)C3CCOCC3)cccc2C(=O)N([C@H](C)CO)C[C@@H]1C	inactive
C[C@@H]1CN([C@H](C)CO)C(=O)c2cc(NC(=O)Nc3ccccc3)ccc2O[C@@H]1CN(C)Cc1ccc(C(=O)Nc2ccccc2N)cc1	inactive
C[C@H]1CN([C@@H](C)CO)C(=O)Cc2cc(NC(=O)Nc3cccc4ccccc34)ccc2O[C@@H]1CN(C)Cc1ccncc1	inactive
C[C@H](CO)N1C[C@H](C)[C@H](CN(C)Cc2ccc(C(=O)Nc3ccccc3N)cc2)Oc2ccc(NC(=O)Nc3ccc4c(c3)OCO4)cc2CC1=O	inactive
Cn1c(=O)c2c(ncn2CC(O)CO)n(C)c1=O (stereo not drawn)	inactive
C[C@@H]1CCCCO[C@H](CN(C)Cc2ccccc2)[C@@H](C)CN([C@H](C)CO)C(=O)c2cc(NS(=O)(=O)c3ccc(Cl)cc3)ccc2O1	inactive
COc1ccc([Si](C)(C)[C@H]2[C@H](CCO)O[C@@]3(C(=O)N(Cc4ccccc4)c4ccc(N5C(=O)COc6ccccc65)cc43)[C@@H]2C)cc1	active
c1ccc2nc(-c3cn[nH]c3)ccc2c1	inactive
C[C@H]1CN([C@@H](C)CO)C(=O)CCCn2nncc2CO[C@@H]1CN(C)C(=O)C1CC1	inactive
C[C@H]1CN([C@@H](C)CO)C(=O)c2cc(NS(=O)(=O)c3ccc(Cl)cc3)ccc2O[C@@H]1CN(C)C(=O)Nc1ccc(C(F)(F)F)cc1	inactive
CCCOc1c(-c2ccc3ccccc3n2)cnc2ccccc12	active
OC[C@@H](O)[C@@H](O)CO	inactive
Cc1noc(C)c1S(=O)(=O)Nc1cccc2c1O[C@H](CN(C)C(=O)Nc1ccc3c(c1)OCO3)[C@H](C)CN([C@H](C)CO)C2=O	inactive
C[C@@H]1CN([C@@H](C)CO)C(=O)CCCn2nncc2CO[C@@H]1CN(C)C(=O)Nc1ccccc1C(F)(F)F	inactive
C[C@@H]1CN([C@@H](C)CO)C(=O)c2cc(NS(=O)(=O)c3cccs3)ccc2O[C@H]1CN(C)Cc1ccc(Cl)c(Cl)c1	inactive
C[C@@H]1CCCCO[C@@H](CN(C)CC2CCCCC2)[C@H](C)CN([C@H](C)CO)C(=O)c2cc(NC(=O)Cc3ccccc3)ccc2O1	inactive
COc1ccc(S(=O)(=O)N(C)C[C@@H]2Oc3ccc(NC(=O)Nc4cccc5ccccc45)cc3C(=O)N([C@@H](C)CO)C[C@H]2C)cc1	inactive
O=C(Oc1ccc(C2CCCCC2)cc1)c1cccs1	inactive
C[C@H](CO)N1C[C@H](C)[C@H](CN(C)Cc2ccc3c(c2)OCO3)OCCCC[C@H](C)Oc2ccc(NC(=O)NC3CCCCC3)cc2C1=O	active
C/C(=N\N)c1c(C)cc(C)[nH]c1=O	inactive

Compound	cytotoxicity call
CC(C)NC(=O)[C@@H]1c2ccccc2C(=O)N(Cc2cc(C(F)(F)F)cc(C(F)(F)F)c2)[C@H]1c1ccc(CO)cc1	inactive
O=C(C[C@@H]1CC[C@H](NC(=O)CN2CCOCC2)[C@H](CO)O1)NCCc1ccccc1	inactive
C[C@H]1CN([C@@H](C)CO)C(=O)c2cccc(NC(=O)c3cnccn3)c2O[C@@H]1CN(C)Cc1ccc(C(=O)O)cc1	inactive
NC1CCC(N[C@@H]2C[C@H]2c2ccccc2)CC1 (stereo partly drawn)	inactive
COc1ccc(COC[C@@]23Oc4ccccc4[C@@H](NC(=S)N2C)[C@@H]3CO[Si](C)(C)C(C)(C)C)cc1	active
O=C(CN1CCOC1=O)N1CCC2(CCC(=O)N(CCCn3ccnc3)C2)CC1	inactive
C[C@@H]1CN([C@H](C)CO)C(=O)Cc2cc(NC(=O)C3CC3)ccc2O[C@H]1CN(C)Cc1ccc(Oc2ccccc2)cc1	inactive
O=C(C[C@@H]1CC[C@@H]2[C@H](COC[C@@H](O)CN2C(=O)Nc2ccc(Cl)c(Cl)c2)O1)NCc1ccncc1	active
C[C@@H]1CCCCO[C@@H](CN(C)C(=O)Nc2cccc3ccccc23)[C@@H](C)CN([C@H](C)CO)C(=O)c2cc(NS(C)(=O)=O)ccc2O1	inactive
O=C1Nc2ccc(I)cc2C1=Cc1cc(Br)c(O)c(Br)c1	active
CN(C)CC(=O)N1CC(=O)N2[C@H](CO)[C@@H](c3ccc(C#Cc4cccnc4)cc3)[C@@H]2C1	inactive
CC(=O)[C@]1(N)Cc2c(O)c3c(c(O)c2[C@@H](O[C@H]2C[C@H](O)[C@H](O)CO2)C1)C(=O)c1ccccc1C3=O	active
CC(C)CN1C(=O)[C@@]2(c3ccc([N+](=O)[O-])cc3)CC(=O)N(CC3C4CC5CC(C4)CC3C5)[C@@H]2c2ccc(CO)cc21 (stereo partly drawn)	inactive
C[C@H]1CN([C@@H](C)CO)C(=O)c2cccc(NS(=O)(=O)c3ccc(Cl)cc3)c2O[C@@H]1CN(C)Cc1ccc(Cl)c(Cl)c1	active
COc1cccc(S(=O)(=O)N(C)C[C@@H]2Oc3cc(C4=CCCC4)ccc3S(=O)(=O)N([C@H](C)CO)C[C@@H]2C)c1	inactive
C[C@H]1CN([C@@H](C)CO)C(=O)Cc2cc(NC(=O)Nc3ccccc3)ccc2O[C@@H]1CN(C)Cc1ccc(C(F)(F)F)cc1	active
CC(=O)OCCNC(=O)c1cccnc1	inactive
C[C@H](CO)N1C[C@H](C)[C@H](CN(C)Cc2ccc(Oc3ccccc3)cc2)Oc2ccc(NS(=O)(=O)c3ccccc3)cc2CC1=O	inactive
COc1ccccc1C#Cc1cnc2c(c1)C(=O)N([C@H](C)CO)C[C@H](C)[C@@H](CN(C)S(=O)(=O)c1cn(C)cn1)O2	inactive
COc1ccc(S(=O)(=O)Nc2cccc3c2O[C@H](CN(C)C(=O)Nc2c(C)noc2C)[C@@H](C)CN([C@@H](C)CO)C3=O)cc1	inactive
COc1ccc(S(=O)(=O)Nc2cccc3c2O[C@@H](CN(C)C(=O)Nc2cccc4ccccc24)[C@H](C)CN([C@@H](C)CO)C3=O)cc1	active
